# Data: PubChem BioAssay AID2546 (National Center for Advancing Translational Sciences (NCATS), 2010)
# “And” between values parts separate entries of the source, which are not always exact repeats. Identical values can stand only once. Among all 310,000 compounds or so, about 11,000 (3.5%) were called active. Where a call stands in place of a potency, no number is given. Not shown: some 8% with an inconclusive outcome. This excerpt belongs to a sample that is enriched for actives. A number with no mark means an inactive call. The call rests on the fitted dose curve; in most records, active means well fitted inhibition curve with a large enough effect; inconclusive means small, poorly fitted or top-dose-only effect, or effect the other way; inactive means flat fitted curve, though single readings scatter.
# Experiment: VP16 counterscreen qHTS for inhibitors of ROR gamma transcriptional activity;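 further: Gal4-VP16 expression switched on by copper sulfate through the metallothionein promoter; nearly all actives have a fitted effect of over 50% in size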
# Settings: Drosophila S2 Gal4-VP16 UAS-luciferase, luminescence, 20 h; series mostly up to 53.6 µM
# Potency means the concentration at half of the fitted maximal effect.
Compound,Potency,"activity, negative = inhibition"
CN(C)c1ccc(/C=C/C(=O)c2ccc(C(C)(C)C)cc2)cc1[N+](=O)[O-],inactive,–
CCN1CCN(C2CCCCC2NS(=O)(=O)c2ccc(Cl)cc2)CC1 (stereo not drawn),inactive,–
Cc1cccc(N2C(=O)N3[C@H](c4ccc(F)cc4)[C@@H]4C(=O)N(C5CCCCC5)C(=O)[C@@H]4[C@]3(Cc3ccccc3)C2=O)c1,inactive,–
Cc1ccccc1-c1n[nH]c(=S)n1C,7.94 µM (active),–
CCN1CC(CN(C)Cc2nc(-c3ccc(Cl)cc3)no2)CC1=O (stereo not drawn),10 µM (active),–
CCOCCCNc1c(CC)c(C)c(C#N)c2nc3ccccc3n12,inactive,–
Cc1ccc(N(C(=O)c2snc(C(N)=O)c2N)C(C(=O)NCC2CCCO2)c2c[nH]c3ccccc23)cc1 (stereo not drawn),inactive,–
CNc1nc(-c2ccccc2OC)nc2ccccc12,inactive,–
C=CCCN(C(Cc1ccccc1)C(=O)OC)S(=O)(=O)c1cc(Br)ccc1Br (stereo not drawn),inactive,–
CCOC(=O)C1CCN(C(=O)Cn2nc(C)c3c(C)n(-c4ccccc4)nc3c2=O)CC1,inactive,–
CCc1cccc(CC)c1NC(=S)NCc1ccc2[nH]c(C)cc2c1,11.2 µM (active),–
CCOc1cc(NC(=O)c2ccccc2C(=O)O)c(OCC)cc1NC(=O)c1ccccc1F,inactive,–
CC1CC2=C(CC1/C=N/NC(N)=S)C(C)(C)CCC2 (stereo not drawn),2.82 µM (active),–
CC1=C(C(N)=O)C(c2ccc(Br)cc2)n2ncnc2N1 (stereo not drawn),inactive,–
Fc1ccc(-c2ccc(NCCN3CCOCC3)nn2)cc1,inactive,–
Cc1ccccc1OCC(=O)Nc1nnc(S(=O)(=O)N2CCCC2)s1,inactive,–
COc1ccc2ccccc2c1/C=N/NC(=O)c1cc(C)[nH]n1,inactive,–
O=C(NNC1=NCCC1)c1cccc(S(=O)(=O)N2CCCCC2)c1,10 µM (active),–
CCn1cc(S(=O)(=O)c2cccc(C)c2)c(=O)c2cc(F)c(N3CCN(C)CC3)cc21,inactive,–
Cc1cccc(NS(=O)(=O)c2ccc(C(=O)NCC(C)(C)N3CCOCC3)cc2)c1C,inactive,–
CC(=O)c1nc2ccccc2n1Cc1ccccc1,inactive,–
Cc1occc(=O)c1OCc1ccc(F)cc1,inactive,–
C/C(=N/NC(=O)c1ccc(Br)o1)c1ccc(C)o1,inactive,–
O=C(CN1C(=O)S/C(=C\c2ccccc2Cl)C1=O)NC1C=CS(=O)(=O)C1 (stereo not drawn),inactive,–
O=C(NCCNc1ccc([N+](=O)[O-])cc1Cl)c1ccccc1F,inactive,–
Cc1ccc(/C=N\n2c(-c3ccccc3)n[nH]c2=S)s1,8.91 µM (active),–

Compound,Potency,"activity, negative = inhibition"
C=CCOC(=O)C1=C(C)NC(C)=C(C(=O)OCC=C)C1c1cccs1,inactive,–
CCc1ccc(/C=C2\SC(N3CCOCC3)=NC2=O)cc1,inactive,–
S=c1[nH]nc(-c2cccnc2)n1/N=C/C(Cl)=C\c1ccccc1,7.08 µM (active),–
COc1ccccc1NC(=O)/C=C/C(N)=O,4.47 µM (active),–
CC(C)c1ccc(NC(=O)C2CCCN(S(=O)(=O)c3cccnc3)C2)cc1 (stereo not drawn),inactive,–
O=[N+]([O-])c1ccccc1S(=O)(=O)Nc1cccc2cccnc12,1.41 µM (active) and 1 µM (active),–
CN(Cc1nc2ccccc2c(=O)[nH]1)Cc1cc(=O)oc2ccc3ccccc3c12,inactive,–
CCCOc1ccc(Cc2c(O)nc(SC)[nH]c2=O)cc1C,inactive,–
O=c1onc(-c2c(F)cccc2F)n1-c1ccccc1Cl,inactive,–
Cc1cc(C)c2c(NC(=O)C3CC3)nn(C)c2n1,inactive,–
Cc1nc2ccccc2nc1N/N=C/c1ccc(O)cc1O,15.8 µM (active),–
COc1cc(OC)c(OC)cc1/C=N/Nc1ncnc2c1[nH]c1ccc(C)cc12,inactive,–
c1c2c(cc3sc(N4CCCCC4)nc13)OCCO2,1.26 µM (active),–
Cc1cc(NC(=O)c2ccccc2C)no1,inactive,–
O=C(Cc1cccc2ccccc12)NCCC1=CCCCC1,inactive,–
CC1Sc2ccc(S(=O)(=O)CCC(=O)NCc3ccccc3Cl)cc2NC1=O (stereo not drawn),inactive,–
CCOC(=O)c1c(-c2ccccc2)csc1NC(=S)NC(=O)c1ccccc1,6.31 µM (active),–
COc1ccc(C(=O)Nc2ccccc2C(=O)NCc2ccco2)cc1,inactive,–
CCOC(=O)C1CCCN(CCSc2ccc(C)cc2)C1 (stereo not drawn),inactive,–
O=C(Nc1ccncc1)c1ccc(Cl)c([N+](=O)[O-])c1,inactive,–
Cc1cccc(NC(=S)NCCN(C2CCCCC2)C2CCCC2)c1,inactive,–
CN(CC(=O)NCc1ccc(Cl)cc1)S(=O)(=O)c1cccs1,inactive,–
CC(=O)Nc1ccc(NC(=O)CN2C(=O)COc3ccc(S(=O)(=O)N4CCCCC4)cc32)cc1,inactive,–
CCc1ccc(NC(=O)N2CCc3ccccc3C2)cc1,inactive,–
CCc1ccc(-c2cc3c(=O)n(CC(=O)NCCCN4CCN(Cc5ccccc5)CC4)nc(C)n3n2)cc1,inactive,–
COc1ccc(CCNC(=O)c2c(C)nn(-c3ccccc3)c2Cl)cc1,inactive,–

Compound,Potency,"activity, negative = inhibition"
COC(=O)c1ccc2c(=O)n(CC3CCCO3)c(=S)[nH]c2c1 (stereo not drawn),5.01 µM (active),–
NS(=O)(=O)c1ccc(N=Nc2c(O)[nH]c3ccc(Br)cc23)cc1,inactive,–
Nc1c(C(=O)NCc2ccccc2)nnn1Cc1cccc(Cl)c1,inactive,–
C/C(=C\C(=O)c1ccc(Br)cc1)N1CCCCC1,inactive,–
COC(=O)c1c(NC(=O)c2ccc(S(=O)(=O)N3CCOCC3)cc2)sc2c1CCN(C(C)C)C2,inactive,–
Cc1ccc(OCCOc2cccc(/C=N/NC(N)=O)c2)cc1,inactive,–
O=C(NCCNc1ccccc1[N+](=O)[O-])c1ccccc1F,inactive,–
CCC(C(=O)OC)n1cnc2scc(-c3ccc(C)cc3)c2c1=O (stereo not drawn),inactive,–
C=CCNC(=O)CSc1nc2scc(-c3ccco3)c2c(=O)n1CC=C,inactive,–
Cc1ccc(CNC(=O)c2c(-c3ccccc3)noc2C)cc1,inactive,–
CSc1ncccc1C(=O)Nc1ccc(C)cn1,inactive,–
O=C(CN1CCCC1)Nc1sc2c(c1C(=O)Nc1ccccc1)CCCC2,10 µM (active),–
O=c1oc2ccccc2cc1-c1csc(Nc2ccc(O)cc2)n1,inactive,–
CCOC(=O)CSc1ccccn1,inactive,–
Cc1cc(SCC(=O)c2ccccc2)nc(SCC(=O)c2ccccc2)n1,inactive,–
O=C(Cc1ccccc1)Nc1ccc(C(=O)Nc2ccccc2C(=O)O)cc1,inactive,–
COc1ccc(Cn2c(=S)[nH]c3cc(C(=O)NCCCN4CCOCC4)ccc3c2=O)cc1,inactive,–
COc1ccccc1N1CCN(S(=O)(=O)c2ccc3c(c2)NC(=O)CS3)CC1,inactive,–
COc1ccc(C(=O)NC(=S)Nc2ccccc2N2CCN(S(C)(=O)=O)CC2)cc1OC,inactive,–
COc1cccc(CN(C)CC(O)COC(c2ccccc2)c2ccccc2C)c1 (stereo not drawn),inactive,–
O=c1oc(-c2ccco2)nc2sc3c(c12)CCCCC3,inactive,–
COCCc1nn2c(=O)cc(COC(=O)c3cc(OC)c(OC)c(OC)c3)nc2s1,inactive,–
Cc1cc(C(=O)CSc2nc(N)cc(=O)[nH]2)c(C)n1-c1cccc(F)c1,17.8 µM (active),–
NS(=O)(=O)c1ccc2nc(NC(=O)CS(=O)(=O)c3ccc(F)cc3)sc2c1,inactive,–
CCOCC(=O)Nc1sc2c(c1C(=O)OCC)CCCC2,inactive,–
COc1ccc(C(=O)NCc2nnc(SCC(=O)NC3=NCCS3)n2C)cc1,inactive,–

Compound,Potency,"activity, negative = inhibition"
COc1ccccc1OCC(=O)Nc1c2c(nn1-c1ccc(F)cc1)CS(=O)(=O)C2,inactive,–
C=C(C)CNC(=S)/N=c1\scc(C)n1CC,8.91 µM (active),–
CCc1ccc(S(=O)(=O)Nc2cc3c(cc2N2CCCCC2)n(C)c(=O)c(=O)n3C)cc1,inactive,–
O=C(c1cn(-c2ccccc2)nc1-c1cc2ccccc2oc1=O)N1CCOCC1,–,7.29% [at 10 µM]
CCCn1c(=O)c(C(=O)Nc2cc(C)ccn2)c(O)c2ccccc21,inactive,–
CCOc1ccc(NC(=O)CCC(=O)N/N=C/c2ccc([N+](=O)[O-])s2)cc1,inactive,–
COc1cccc(Cn2c(=O)cnc3cncnc32)c1,inactive,–
O=C(Cc1c(Cl)cccc1Cl)NC1CC1,inactive,–
CCOC(=O)[C@@H]1[C@H]2COc3ccc(Br)cc3[C@H]2N2C(=O)N(c3ccc(Cl)cc3)C(=O)[C@@]12C,inactive,–
COc1cc2[nH]c(=S)n(CCN3CCCCC3C)c(=O)c2cc1OC (stereo not drawn),inactive,–
Cc1c(Cl)cccc1NC(=O)NCCCN1CCCC1=O,inactive,–
O=C(CSCC(=O)Nc1cccc([N+](=O)[O-])c1)Nc1ccccc1,inactive,–
Cc1cn([C@H]2CC(F)[C@@H](CO)O2)c(=O)[nH]c1=O (stereo partly drawn),inactive,–
Cn1c2ccccc2c(=O)c2c(=O)n(Cc3ccco3)c(COc3ccccc3)nc21,17.8 µM (active),–
COCCNC(=O)c1ccc2c(c1)ncn2-c1ccc(C)c(Cl)c1,inactive,–
O=C(CCc1nnc2ccc(NCc3ccccc3Cl)nn12)NCC1CCN(C2CCCC2)C1 (stereo not drawn),inactive,–
S=C(NNC(=S)NC1CC2CCC1C2)NC1CC2C=CC1C2 (stereo not drawn),inactive,–
Clc1ccc(-c2cc(-c3ccccn3)on2)c(Cl)c1,7.08 µM (active),–
CC(=O)N1c2ccc(S(=O)(=O)N3CCC(C(=O)NC4CCCC(C)C4C)CC3)cc2CC1C (stereo not drawn),inactive,–
O=C(Cc1ccccc1)NCc1ccc(F)cc1,inactive,–
Nc1nonc1-n1nnc(C(=O)N/N=C/c2c[nH]c3ccccc23)c1-c1ccccc1,inactive,–
CCOc1ccc(N(C)Cc2cc(=O)oc3ccc(OC)cc23)cc1,inactive,–
CN(c1ccccc1)S(=O)(=O)c1cc(C(=O)Nc2nc3ccccc3[nH]2)ccc1Cl,3.16 µM (active),–
COc1ccc2c(CC(=O)N3CCc4cc(OC)c(OC)cc4C3)coc2c1,inactive,–
CSCc1nnc(NC(=O)c2ccc(S(=O)(=O)N3CCCCC3C)cc2)o1 (stereo not drawn),1.41 µM (active),–
